The panel holds about 83,000 compounds, 20% with a hit somewhere; the sample as a whole holds those more often.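 Step 1: grow cells in 96-well plates. Step 2: add test compound at a single concentration. Step 3: incubate 48 h. Step 4: record percent growth.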 Calls of active or inactive are those of the source. Rule for the calls: active = growth percent below 10; inactive = the rest.
The compounds below were run on HOP-92 NSCLC (assay: NCI-60 one-dose screen, 48 h (100 = growth as untreated, 0 = no growth, -100 = all killed)). Conditions: 10 µM unless noted.

Structure (SMILES)	growth
C=C1C(=O)O[C@H]2[C@H]1CC/C(COC(=O)NCCc1c[nH]c3ccccc13)=C\CC[C@@]1(C)O[C@@H]21	-52% (active)
C/C(=N\Nc1cc(C)c2ccccc2n1)c1ccccn1	-13.9% (active)
COC(=O)CNc1nc(N(C)O)nc(N(C)O)n1	35.2% (inactive)
Cc1ccc(-c2nc([P+](c3ccccc3)(c3ccccc3)c3ccccc3)c(N3C[C@H]4C[C@H](C3)c3cccc(=O)n3C4)o2)cc1	62.6% (inactive)
COC(=O)[C@]12CC[C@@H](C)[C@H](C)[C@@H]1C1=CC[C@@H]3[C@@]4(C)CC(=O)[C@H](OC(=O)c5ccco5)[C@@]5(C)COC(=C45)C[C@@]3(C)[C@]1(C)CC2	60.6% (inactive)
COc1ccc(/C=C/C(=O)NCC(C)O)cc1 (stereo not drawn)	101% (inactive)
Cc1nn(-c2ccc(Cl)cc2)c(=O)n1CCn1cnc2ccccc21	101% (inactive)
CN1CCN(CCOc2ccc(-c3cnc4c(-c5ccccc5F)cnn4c3)cc2)CC1	2.22% (active)
O=C(NO)c1ccc(Cn2c(=O)n(-c3ccccc3)c(=O)c3ccccc32)cc1	48.4% (inactive)
COc1cccc2c1C(=O)c1c(O)c3c(c(O)c1C2=O)C[C@@](O)(C(=O)CO)C[C@@H]3OC1C[C@H](N)[C@H](O)[C@H](C)O1 (stereo partly drawn)	-26.2% (active)
CCC(CC)C(=O)OC(C)COc1ccc(C(C)(C)C)cc1 (stereo not drawn)	92.6% (inactive)
Nc1ccc(Cl)cn1	87% (inactive)
CN1CCN(CCOc2ccc(-c3cnc4c(-c5cccc(F)c5)cnn4c3)cc2)CC1	24.8% (inactive)
CCCC1CCCCN1C(=O)OCC(C)C (stereo not drawn)	113% (inactive)
O=S(=O)(NCCNc1cc(-c2cn(-c3ccccc3)nc2-c2cccc(O)c2)ccn1)c1cccc(F)c1	51.1% (inactive)
Cc1cccc(C)c1NC(=O)CSC(=S)N1CCCCC1	107% (inactive)
O=C(/C=C/c1cccc(O)c1)c1ccccc1O	68.6% (inactive)
O=C(NO)c1ccc(Cn2c(=O)n(CCc3ccc(O)cc3)c(=O)c3ccccc32)cc1	80% (inactive)
COc1ccc(O)c(-c2cc(-c3ccc(Cl)cc3)c(C#N)c(=O)[nH]2)c1	36% (inactive)

Structure (SMILES)	growth
CCC(=O)c1c(C)[nH]c(C)c1C	107% (inactive)
COc1cc(-c2cc3ncccc3c3nc(OCCN(C)C)c4cccnc4c23)cc(OC)c1OC	-8.69% (active)
O=C(/C=C/c1cccc2ccccc12)Nc1ncc(Cc2ccccc2)s1	70.3% (inactive)
CC(C)/C=C/CC[C@](C)(O)[C@H]1CC[C@]2(C)[C@@H]1CC[C@@H]1[C@@]3(C)C/C(=C/c4cccc(C(F)(F)F)c4)C(=O)C(C)(C)[C@@H]3CC[C@]12C	92.7% (inactive)
O=C(NCN1C(=O)c2cccc3cccc(c23)C1=O)N1CCC(Cc2ccccc2)CC1	70% (inactive)
COc1cnc2c(c1)C(=O)c1c-2n(CCCNCCN2CCOCC2)c(=O)c2cc([N+](=O)[O-])ccc12	-4.05% (active)
CCCCCCCC(=O)SCC/C=C/[C@@H]1CC(=O)NCc2cccc(n2)CN(Cc2ccc3ccccc3c2)CC(=O)N[C@@H](C(C)C)C(=O)O1	18.2% (inactive)
Fc1ccc2nc(-c3cc(-c4ccc5c(c4)OCO5)n[nH]3)[nH]c2c1	64.9% (inactive)
Cn1cc(-c2nc(-c3cn(C)c4ncccc34)cs2)c2cc(F)ccc21	72.4% (inactive)
NCCn1cc(-c2nc(-c3c[nH]c4ncccc34)cs2)c2ccccc21	54.3% (inactive)
COc1ccc(-c2cc(-c3c(C)oc4cc5occc5c(OC)c4c3=O)nc(N)c2C#N)cc1OC	10.6% (inactive)
CN(C)c1ccc(N)c2ccccc12	105% (inactive)
CN(C)CCCCC(C(=O)CBr)(c1ccccc1)c1ccccc1	-12.2% (active)
O=C1Nc2ccccc2/C1=C/c1cn(CCCn2c3ccccc3c(=O)c3ccccc32)c2ccccc12	83.4% (inactive)
C=C(C)[C@@H]1CC[C@]2(C=NCCCNCCCCNCCCN)CC[C@]3(C)[C@H](CC[C@@H]4[C@@]5(C)CCCNC(C)(C)[C@@H]5CC[C@]43C)[C@@H]12	92.4% (inactive)
CCCCn1c(-c2ccc(O)cc2)cn2c3c(=O)[nH]c(=O)n(C)c3nc12	43.1% (inactive)
Cc1nn(-c2ccc(Br)cc2)c2nc3[nH]c(=O)[nH]c(=O)c3nc12	110% (inactive)
Cc1cc2nc3c4cc(N)ccc4n(CCN(C)C)c3nc2cc1C	37.6% (inactive)
COc1ccc(-c2nc3c(c(C)nn3-c3ccc(F)cc3)c(=O)[nH]2)cc1	91.8% (inactive)
